IDH1 R132H inh = blocks human mutant IDH1 R132H enzyme; 390,000 compounds, 0.093% hits; O75874; Potency, µM (series often up to 76.6 µM), for inactives: at the highest dose activity change, negative = inhibition, actives largely listed as inhibitors; IDH1-R132H enzyme, NADPH consumption, diaphorase/resazurin fluorescence; AID 602179; active = well fitted inhibition curve with a large enough effect; inconclusive = small, poorly fitted or top-dose-only effect; inactive = no such curve, though single readings can be large or run the other way; note: potency is the fitted concentration of half-maximal effect; % is set by controls: 0 for no effect and ±100 for the full control effect; nearly all actives have a fitted effect of over 65% in size
Target sequence (O75874 whole entry R132H, stated change not applied): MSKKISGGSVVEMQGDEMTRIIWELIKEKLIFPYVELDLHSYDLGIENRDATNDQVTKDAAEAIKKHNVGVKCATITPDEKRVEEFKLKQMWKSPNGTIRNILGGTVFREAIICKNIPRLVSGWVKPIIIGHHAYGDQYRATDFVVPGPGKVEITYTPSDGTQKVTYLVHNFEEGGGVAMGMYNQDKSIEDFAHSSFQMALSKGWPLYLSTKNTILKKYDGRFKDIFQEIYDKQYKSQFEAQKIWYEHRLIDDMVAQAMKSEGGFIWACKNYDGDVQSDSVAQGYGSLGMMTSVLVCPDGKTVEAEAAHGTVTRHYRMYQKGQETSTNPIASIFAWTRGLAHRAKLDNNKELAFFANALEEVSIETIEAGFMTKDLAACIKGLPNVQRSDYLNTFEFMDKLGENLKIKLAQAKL
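IDH1-R132H (0.5 ug/mL dispensed) in pH 7.5 Tris buffer was preincubated 30 min with compound, then given a substrate mix of 0.016 mM NADPH and 2 mM alpha-KG for 80 min at room temperature; remaining NADPH was read by diaphorase/resazurin fluorescence.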
Akt phos inh = blocks phosphorylation of Akt; Neuro2A IGF-stimulated pAkt S473 HTRF, 20 min; stronger effect = lower value; activity change, % for hits at 50 µM; 360,000 compounds, 0.32% hits; AID 651550; in the data active = activity change below about -80%; inconclusive = mostly about -51% to -80%; note: % is set by controls: 0 for no effect and ±100 for the full control effect
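Single-point screen (50 µM final compound) in Neuro2A cells stimulated 20 min with 6 nM IGF at 37 deg C. After lysis, Ser473-phosphorylated Akt read by HTRF (ex 330 nm, em 615/665 nm) as the 665/615 ratio.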
MLL CXXC-DNA inh = MLL CXXC-DNA interaction inhibition; Q03164; MLL-CXXC / FITC-HOXA9 DNA fluorescence polarization; Potency, µM (doses to about 115 µM), without a hit: at the top dose activity change, negative = inhibition, actives largely listed as inhibitors; 290,000 compounds, 0.037% hits; AID 2662; active = well fitted inhibition curve with a large enough effect in the polarisation, with a control signal flat, not every such curve was filed as active; inconclusive = small, poorly fitted or top-dose-only effect, or effect the other way, or a change in a side signal; inactive = no such curve, though single readings can be large or run the other way; the % refers to the polarisation; note: potency is the fitted concentration of half-maximal effect
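Fluorescence polarization: 7 uM MLL-CXXC (stock) preincubated 5 min with compounds, then 50 nM fluorescein-HOX-A9 DNA (stock) added; 30 min ambient. Buffer 50 mM Tris-HCl pH 7.5, 50 mM NaCl, 1 mM DTT, 0.05% BSA.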
LDHA block = inhibitors of human lactate dehydrogenase A; AID 1347041; activity change, % (values are at about 110 or 230 µM); 480,000 compounds, 0.15% hits; purified LDHA, NADH/diaphorase-resazurin fluorescence; stronger effect = lower value; in the data active = activity change below about -30%; inconclusive = mostly about -25% to -30%;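 note: plate controls were DMSO wells for no effect and wells without enzyme for full effect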
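Remaining NADH was detected by diaphorase (0.133 mg/mL) converting 37 µM resazurin to fluorescent resorufin, read at 0 and 20 minutes. The preceding 5-minute room-temperature reaction used 2 nM LDHA, 0.2 mM sodium pyruvate and 0.06 mM NADH at pH 7.4.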
Menin-MLL FL inh = menin-MLL binding inhibition, fluorescein peptide | AID 1766 | Fluorescence polarization, fluorescein-MLL peptide displacement from menin | FP activity change, % at 61.4 µM | 290,000 tested, under 10 active; active = well fitted curve in the direction sought with a large enough effect in the polarisation, not every such curve was filed as active; inconclusive = small, poorly fitted or top-dose-only effect, or effect the other way, or a change in a side signal; inactive = no such curve, though single readings can be large or run the other way; the % refers to the polarisation; note: % of control where 0% means no effect
Menin-MLL TR inh = inhibitors of human menin-MLL interaction, mutant MLL peptide; Menin + Texas Red MLL mutant peptide, fluorescence polarization; Potency, µM (titrated, usually from 61.6 µM), for the others: at the highest dose FP activity change, negative = inhibition, most hits filed as inhibitors; 270,000 compounds, 0.23% hits; AID 1768; active = well fitted inhibition curve with a large enough effect in the polarisation, with a control signal flat, not every such curve was filed as active; inconclusive = small, poorly fitted or top-dose-only effect, or effect the other way, or a change in a side signal; inactive = no such curve, though single readings can be large or run the other way; the % refers to the polarisation; note: potency is the fitted concentration of half-maximal effect; % of control where 0% means no effect
An asterisk follows results filed as active; i = inactive; ? = inconclusive; / = no result given; [ ] = another dose, or the depositor's remark. In the library only some 0.54% were active in any assay of this set; here they are far more common.

SMILES	IDH1 R132H inh	Akt phos inh	MLL CXXC-DNA inh	LDHA block	Menin-MLL FL inh	Menin-MLL TR inh
Cc1cc(C)c(S(=O)(=O)c2ccccc2)c(OC(=O)c2c(F)cccc2F)n1	25%	i	48%	-50*	0	12%
Cc1cccc(-c2nc(C#N)c(N3CCN(c4ccccc4)CC3)o2)c1	/	/	/	-12	/	/
O=c1[nH]nc(Sc2ncnc3sccc23)n1CCc1ccccc1	7%	-99%*	70%	1	3	-8%
Cc1ccc(NC(=O)CS(=O)CC(=O)Nc2ccc(N3CCOCC3)cc2)cc1Cl (configuration not stated)	10%	i	17%	-31*	4	25%
CCCOC(=O)c1ccc(OCC(O)CN2CCN(C(=O)c3ccccc3)CC2)cc1 (configuration not stated)	3%	-128%*	-6%	-6	2	-22%
OCCN(CC#CCC(O)(c1ccccc1)c1ccccc1)Cc1ccccc1	/	/	/	9	/	/
Cc1cccc(NC(=O)c2cc(=O)c3ccccc3o2)c1	4%	i	10%	-2	-26	?
COc1ccc(CC(=O)OCC(=O)c2ccc3c(c2)OCCCO3)cc1	/	/	/	-30*	/	/
O=C(Nc1nc(-c2ccncc2)cs1)C1c2ccccc2Oc2ccccc21	8%	i	3%	2	10	?
Nc1nccnc1C(=O)NCCSCc1ccsc1	/	/	/	10	/	/
COc1cc2nc(SCc3ccc(Cl)cc3Cl)n(Cc3cccs3)c(=N)c2cc1OC	2%	i	21%	-5	1	40µM*
COc1cc(C2c3c(-c4ccccc4)n[nH]c3C(=O)N2c2ccccc2)ccc1O (configuration not stated)	-15%	i	-4%	-4	1	11%
COc1ccc(N(C(=O)CCC(=O)Nc2cc(C)on2)C(C(=O)NC2CCCC2)c2ccco2)cc1 (configuration not stated)	-4%	i	-3%	0	0	-4%
Cc1ccc(/C=C/C2=CC3(C)CC2(C)C(c2ccc(C)cc2)CC3=O)cc1 (configuration not stated)	/	/	/	/	-2[11.7 µM]	10µM*
COc1ccc(C)cc1NC(=O)c1ccc2c(SCC(=O)O)c3c(nc2c1)CCCC3	0%	i	-5%	-10	6	/
Cc1ccc(S(=O)(=O)N/N=C/c2cc(Br)c(C)o2)cc1	7%	-95%*	-1%	3	8	48%
O=C(COC(=O)c1cccnc1SCC(=O)NCc1ccccc1)NCc1ccccc1	8%	-89%*	28%	4	1	/
COc1ccc(/C=N/n2cnnc2SCc2ccccc2)cc1	1%	-110%*	-4%	0	0	2%
CCOC(=O)C(CC)n1cnc2c(oc3ccccc32)c1=O (configuration not stated)	6%	-113%*	1%	-5	-2	-19%
CN(Cc1ccccc1)C(=O)c1cc2c(=O)n3ccccc3nc2s1	/	/	/	9	/	/
Cc1onc(-c2ccccc2Cl)c1C(=O)NCc1ccccn1	5%	i	3%	-5	0	15%
Cc1ccc2c(C)c(C(=O)Nc3nc(-c4ccc(C)s4)ns3)oc2c1	/	/	/	-33*	/	/
COc1ccccc1N(CC(=O)NC1CCCCC1)C(=O)c1csnn1	1%	i	-6%	-17	-2	12%
CCn1cc([N+](=O)[O-])c(C(=O)Nc2cc(C)on2)n1	4%	-113%*	-3%	-4	1	-5%
Cc1ccc(N=C2C=CC(C)(C(Cl)(Cl)Cl)C=C2)cc1 (configuration not stated)	/	/	/	5	/	/
SMILES	IDH1 R132H inh	Akt phos inh	MLL CXXC-DNA inh	LDHA block	Menin-MLL FL inh	Menin-MLL TR inh
CC1CCN(CCOCCOc2ccc(Cl)cc2Br)CC1	4%	i	2%	-34*	1	-24%
Cc1nnc(SCc2cccs2)[nH]c1=O	2%	i	7%	-7	-1	12%
CCCCC(=O)Nc1nnc(-c2ccc(OC)cc2)s1	1%	i	-5%	2	0	9%
C[C@H]1CN([C@@H](C)CO)C(=O)c2cc(Br)cnc2O[C@@H]1CN(C)C(=O)CN(C)C	1%	i	/	-37*	/	/
Cc1nnc(CN2CCC(c3nc4ccccc4s3)CC2)o1	/	/	/	8	/	/
O=C(c1ccccc1)c1ccc(OCCOCCN2CCN(Cc3ccccc3)CC2)cc1	13%	i	-7%	?	-4	-25%
COCC(C)NC(=O)c1cccc(Cl)c1 (configuration not stated)	2%	-114%*	8%	-6	0	2%
CC(C)COC(=S)Nc1ccccc1	3%	-108%*	-1%	-3	-2	-8%
O=C(OCC#CCSc1nc2ccccc2s1)c1cccc2ccccc12	/	/	/	-2	/	/
COc1cc(C(=O)N(Cc2nc3nc(C)cc(=O)n3[nH]2)c2ccc(F)cc2)cc(OC)c1OC	/	/	/	-9	/	/
Cc1ccc(C)c(Oc2nnnn2-c2ccccc2)c1	1%	-115%*	19%	-4	3	-10%
CC(C)c1nnc(NC(=O)c2nc(S(=O)(=O)Cc3ccc(F)cc3)ncc2Cl)s1	5%	i	?	0	/	/
Cc1nc(-c2ccc(S(=O)(=O)Nc3ccc(C)c(F)c3)cc2)co1	/	/	/	1	/	/
O=C(C1CCCN(Cc2cccnc2)C1)N1CCCCC1 (configuration not stated)	7%	i	8%	-36*	2	-16%
CCOc1cc(CN2CCCCCC2c2ccccc2Cl)ccc1OCC(N)=O (configuration not stated)	/	/	/	3	/	/
Cc1cc(NC(=O)CS(=O)CC(=O)Nc2c(C)cccc2C)ccc1-n1cnnn1 (configuration not stated)	-1%	i	5%	-6	1	5%
CCn1c(SCC(=O)NCCOC)nc2sc3c(c2c1=O)CCCC3	4%	-80%*	-1%	-1	3	2%
COc1ccc(OCCN(C)CC(=O)Nc2ccccc2SC)cc1	2%	i	3%	1	-6	?
Cc1cc(Br)cc(/C=N/NC(=O)c2ccc3c(c2)OCO3)c1O	-4%	i	22%	-11	12	?
Cc1nc2ccccc2c(=O)n1Cc1ccco1	-1%	i	22%	-2	0	/
COc1ccccc1N1CCN(C2CCN(C(=O)c3ccc(F)cc3)CC2)CC1	-1%	i	9%	-4	5	2%
COc1ccc(C(=O)COC(=O)CCC(=O)c2ccc3c(c2)OCCO3)cc1	/	/	/	12	/	/
Cc1noc(C)c1CSc1nnc(C)c(=O)[nH]1	5%	-108%*	0%	-6	1	8%
COC(=O)c1c(NC(=O)/C=C/C(=O)O)sc(C)c1-c1ccc(C)c(C)c1	?	i	-29%	-1	-6	1%
O=C(CSc1ncnc2nc[nH]c12)Nc1cc(Cl)ccc1Cl	/	/	/	-38*	/	/
